# In PubChem BioAssay AID504466 (National Center for Advancing Translational Sciences (NCATS), 2011):
# The whole screen tested about 330,000 compounds, of which about 4,200 (1.3%) were called active. Entries that show only a call come without a potency. Roughly 6% stayed inconclusive and do not appear here. For the sample, actives were picked, then their nearest neighbours and some compounds at random. Unmarked numbers belong to inactive results. The call rests on the fitted dose curve; in most records, active means well fitted activation curve with a large enough effect; inconclusive means small, poorly fitted or top-dose-only effect; inactive means no such curve, though single readings can be large or run the other way.
# Assay: qHTS screen for small molecules that induce genotoxicity in human embryonic kidney (HEK293T) cells expressing luciferase-tagged ELG1; further: nearly all actives have a fitted effect of over 60% in size
# Conditions: HEK293T ELG1-luciferase reporter, luminescence, 16 h; series mostly up to 46 µM
# Procedure, shortened: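 Genotoxic stress is detected as increased luminescence from luciferase-tagged ELG1 in HEK293T cells, measured with ONE-Glo after a 16 hr treatment at 37 °C.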
# Potency means the concentration at half of the fitted maximal effect.
SMILES,Potency,"activity change, positive = activation"
CCN([C@H](CO)C(C)C)S(=O)(=O)c1ccccc1Br,inactive,
COc1ccc(-c2cc(=O)c3c(O)cc(O[C@@H]4O[C@H](CO[C@@H]5O[C@@H](C)[C@H](O)[C@@H](O)[C@H]5O)[C@@H](O)[C@H](O)[C@H]4O)cc3o2)cc1O,inactive,
COc1ccc2[nH]c3c(c2c1)CCN1C(=O)C(CC(=O)NCCCN(C)C)C[C@H](C(=O)N2CCOCC2)[C@@]31CCC1CCCC1 (some centres not stated),inactive,
CCOc1ccc2nc(C(=O)N3CCCC(C)C3)sc2c1 (configuration not stated),10.3 µM (active),
Cc1cc(C(=O)COC(=O)C2CC2)c(C)n1-c1ccc(F)cc1,2.59 µM (active),
O=C(CCCOc1ccccc1)NNC(=O)c1ccc(Cl)cc1,inactive,
Cc1ccc(C(=O)Nc2ccc3c(c2)OCCO3)cc1S(=O)(=O)N1CCOCC1,inactive,
Cc1nn(C)cc1/C=N/NC(=O)c1sc2ccccc2c1Cl,inactive,
COc1cccc(CNC(C)C(=O)Nc2ccc(S(=O)(=O)N3CCCC3)cc2)c1 (configuration not stated),inactive,
CC(C)(C)NC(=O)NC(=O)COC(=O)Cc1ccc(Cl)cc1Cl,inactive,
CC(=O)Nc1ccc(-c2nc3ccccc3o2)cc1,3.26 µM (active),
CCC1C/C(=C/c2cccs2)C(=O)/C(=C/c2cccs2)C1 (configuration not stated),inactive,
CC(=O)c1c(C)[nH]c(C(=O)COC(=O)c2cccs2)c1C,inactive,
COc1cc(/C=C/C(=O)OCC(=O)NC2CC2)cc(OC)c1OC,inactive,
CCn1c2ccc(F)cc2c2nnc(SCCN3CCOCC3)nc21,inactive,
O=C1CCC/C=C/C[C@@H](CC(=O)N(CCO)Cc2ccccc2)C(=O)NC[C@H](c2ccccc2)O1,inactive,
CN(C)c1nc(=Nc2cccc(Cl)c2)ss1,inactive,
CC[C@@]1(C(=O)OC)N[C@H](CN(C)C(C)=O)[C@@H]2C(=O)N(C)C(=O)[C@@H]21,inactive,
COc1cc(NC(=O)CN(C)S(=O)(=O)c2ccc3nc(C)sc3c2)cc(OC)c1,inactive,
CCC(CO)Oc1cc(NC(=O)c2ccc(Cl)cc2)c2ncn(C(C)C)c2c1 (configuration not stated),inactive,
CCOc1ccc(C(=O)Nc2ccncc2)cc1,inactive,
COc1ccc(-c2sc3ccccc3c2-c2ccc(OCCN3CCOCC3)cc2)cc1,inactive,
COc1cccc(-n2c(=S)[nH]c3c(oc4ccccc43)c2=O)c1,inactive,
Cc1cnc(C(=O)OCC(=O)N2CCc3ccccc32)cn1,inactive,
Cc1nc2cc(NC(=O)Nc3cccc(F)c3)ccc2n1C,0.92 µM (active),

SMILES,Potency,"activity change, positive = activation"
N#Cc1cc([N+](=O)[O-])ccc1NC(=O)COC(=O)c1cnccn1,inactive,
COc1ccc2c(CC(=O)NNC(=O)c3ccccc3F)coc2c1,inactive,
Clc1ccc(Nc2nc(-c3cccs3)cs2)nc1,1.16 µM (active),
COc1cc(/C=N/Nc2nn3cnnc3c3ccccc23)cc(OC)c1OC,inactive,
CCNC(=O)N(CC)C[C@H]1N[C@@](CC)(C(=O)OC)[C@H]2C(=O)N(Cc3ccccc3)C(=O)[C@@H]12,inactive,
O=C(CNC(=O)c1ccccc1)NCC(=O)OCC(=O)c1ccccc1,inactive,
O=C(Nc1cc(C(F)(F)F)ccc1Cl)C(=O)N1CCCCC1,inactive,
Cc1cccc(OCCC(=O)Nc2ccccc2C(N)=O)c1,inactive,
Cc1ncc(CC(=O)n2cc(C(=O)c3cc(Cl)ccc3O)cn2)s1,inactive,
CCC1CCCCN1C(=S)NC(=O)c1ccco1 (configuration not stated),inactive,
C/C(=N\NC(=O)OC(C)(C)C)c1ccc[nH]1,14.6 µM (active),
CCOC(=O)[C@H]1[C@H]2COc3ccccc3[C@@H]2N2C(=O)CN(Cc3ccccc3)C(=O)[C@@]12C,inactive,
Cn1nnnc1SCC(=O)Nc1nc2ccccc2s1,inactive,
Cc1cccc(NC(=O)COc2ccc(Br)cc2C)n1,2 µM (active),
O=C(COc1ccccc1Cl)N1CCCCCCC1,inactive,
Cc1ccc(S(=O)(=O)N2CCN(C(=O)Cn3c(=O)cnc4ccccc43)CC2)c(C)c1,inactive,
Cn1c(=O)n(C)c2cc(NS(=O)(=O)c3ccc(F)cc3)ccc21,18.3 µM (active),
COc1ccc(C)cc1NC(=O)CSc1cccc[n+]1[O-],inactive,
O=C(Oc1ccc(-c2nc(-c3ccccn3)no2)cc1)c1ccccc1,0.517 µM (active),
COc1ccc2nc(NC(=O)c3ccc(Br)s3)sc2c1,2.82 µM (active),
COc1ccccc1OCC(=O)O/N=C(\N)c1ccccn1,9.2 µM (active),
CCOC(=O)N1CCC(NC(=O)c2cnn3ccccc23)CC1,inactive,
COc1ccccc1CNS(=O)(=O)c1ccc(C)cc1,inactive,
C=CCSc1nnc(NC(=O)c2ccc(NC(C)=O)cc2)s1,inactive,
Cc1ccc(NC(=O)COC(=O)C2CC2)cc1S(=O)(=O)N1CCOCC1,inactive,

SMILES,Potency,"activity change, positive = activation"
COc1ccc(CCNC(=O)COC(=O)Cc2ccccc2F)cc1,inactive,
CC(C)(C)OC(=O)C[C@@H]1C/C=C\C[C@@H](CC(=O)N(CCO)Cc2ccccc2)C(=O)N[C@H](Cc2ccccc2)COC1=O,inactive,
O=C(Nn1cnc2ccccc2c1=O)c1ccccc1,inactive,
C=CC[C@@H](CC(=O)N[C@@H](CO)Cc1ccccc1)C(=O)N[C@H](COC(=O)[C@H](CC=C)CC(=O)OC(C)(C)C)Cc1ccccc1,inactive,
C/C(=N\Nc1ncc(Cl)cc1Cl)c1cccs1,5.17 µM (active),
Cc1ccc(-c2noc(CSc3nnc(-c4ccccc4)n3C)n2)cc1,inactive,
O=S(=O)(NCC1CN(S(=O)(=O)c2ccc3c(c2)OCCO3)C1)c1c(F)cccc1F,inactive,
Cc1ccoc1C(=O)Nc1cccc(Oc2ccccc2)c1,9.2 µM (active),
CCCC(=O)N(CCN1CCOCC1)c1nc2ccc(OCC)cc2s1,,0.969% [at 9.26 µM]
CSc1ccccc1NC(=O)c1cnc2sc(C)cn2c1=O,3.26 µM (active),
c1coc(CNc2ncnc3ccccc23)c1,inactive,
O=C(CSCc1ccccc1)N1CCc2ccccc21,2.59 µM (active),
Cc1ccc(S(=O)(=O)N2CCN(C(=O)CN3C(=O)NC(C)(c4ccc(Cl)cc4)C3=O)CC2)c(C)c1 (configuration not stated),inactive,
CN1C(=O)c2cccc3c(N)ccc(c23)C1=O,inactive,
O=C(Cc1ccccc1)NNC(=O)C1CCN(c2ncccn2)CC1,inactive,
Cc1cc(C(=O)COc2ccccc2Cl)c(C)n1C1CC1,inactive,
C#CCOCCOCCOCCNc1nc(N2CCN(C(=O)[C@H](CCC(=O)O)n3cc(CN)nn3)CC2)nc(N2CCN(C(=O)[C@H](CCC(=O)O)n3cc(CN)nn3)CC2)n1,inactive,
CN(c1ccc(C(=O)N2CCc3ccccc3C2)cc1)S(C)(=O)=O,inactive,
CCN(C[C@H]1N[C@@](CC)(C(=O)OC)[C@H]2C(=O)N(Cc3ccccc3)C(=O)[C@@H]12)S(=O)(=O)c1ccccc1,inactive,
C/C(=N\NC(=O)Cc1ccc(Cl)cc1)c1ccccn1,9.2 µM (active),
CN(C(=O)CSc1cccc[n+]1[O-])C1CCCCC1,inactive,
O=C(Nc1cccnc1)c1cc(Cl)ccc1Cl,inactive,
Cc1noc(C)c1C(=O)Nc1ccccn1,inactive,
COCCCNC(=O)CC1C[C@H](C(=O)N2CCCCC2)[C@@]2(CCc3ccccc3)c3[nH]c4ccccc4c3CCN2C1=O (some centres not stated),inactive,
Cc1cccc(C(=O)OCC(=O)NC(C)C2CC3CCC2C3)c1O (configuration not stated),inactive,

SMILES,Potency,"activity change, positive = activation"
CC(NC(=O)COC(=O)Cn1cc(C(F)(F)F)ccc1=O)c1ccccc1 (configuration not stated),inactive,
Cc1ccc(C(=O)NCC(=O)NC2CC2)cc1,inactive,
Cc1ccsc1C(=O)OCC(=O)NCCc1ccccc1,inactive,
O=C(Nc1ncccc1O)c1ccc(C(=O)c2ccccc2)cc1,18.3 µM (active),
C=C(C)CSc1nnc(-c2ccc(C)cc2)n1N,10 µM (active),
CCn1nnc2cc(C(=O)Nc3ccc(C(=O)OC(C)C)cc3)ccc21,inactive,
CC[C@]1(C(=O)OC)[C@H]2C(=O)N(Cc3ccccc3)C(=O)[C@H]2[C@H]2CN=C(SCc3ccc(Cl)cc3)N21,inactive,
Nc1ncnc2c1ncn2[C@@H]1O[C@H](CNS(=O)(=O)c2ccc(-c3ccno3)s2)[C@@H](O)[C@H]1O,inactive,
O=C(COC(=O)c1n[nH]c2ccccc12)NCc1ccccc1,inactive,
COc1ccc(C(=O)Nc2cc(S(=O)(=O)N3CCCC3)ccc2Cl)cc1,inactive,
O=C(NNS(=O)(=O)c1c(F)cc(F)c(Cl)c1F)C12CC3CC(CC(C3)C1)C2,inactive,
O=C(Nc1ccc2c(c1)OCCO2)c1cnccn1,5.8 µM (active),
Cc1ccc(C(=O)OCC(=O)N2CCCCCC2)cc1S(=O)(=O)N1CCOCC1,inactive,
COc1c(Cl)cc(C(=O)Nc2ccc(Cl)cn2)cc1Cl,inactive,
Cc1ccnc(SCC(=O)Nc2cccc(S(=O)(=O)N3CCOCC3)c2)n1,inactive,
COc1ccc2oc(=O)c(C(=O)NCc3ccccn3)cc2c1,inactive,
COc1ccccc1NC(=O)COC(=O)CNC(=O)C1CCCCC1,inactive,
Cc1ccc(C(=O)Nc2ccccc2-c2ccccc2)cc1S(=O)(=O)Nc1ccccc1,inactive,
Nc1ncc(-c2cc3ccccc3oc2=O)s1,2.59 µM (active),
CN1C/C(=C/c2cccs2)C(=O)/C(=C\c2cccs2)C1,inactive,
COc1ccc(-c2noc(CCCC(=O)NC3CCCC3)n2)cc1OC,inactive,
Cc1cccc(NS(=O)(=O)c2ccc(C)c(C(=O)NCc3cccnc3)c2)c1,inactive,
